PubChem BioAssay (NCATS)
Results filed as inconclusive are left out. Active and inactive are the calls of the source. The call rests on the fitted dose curve; in most records, active means well fitted cell-killing curve with a large enough effect; inconclusive means small, poorly fitted or top-dose-only effect, or effect the other way; inactive means no such curve, though single readings can be large or run the other way.

Experiment: Viability qHTS for spleen associated tyrosine kinase inhibitor (SYKi) naive MV4-11 cells (AID 1963823); further: nearly all actives have a fitted effect of over 40% in size
Conditions: MV4-11 AML viability, CellTiter-Glo luminescence, 72 h; series mostly up to 45 µM; viability (% of control): at the top concentration
Procedure, shortened: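 Luminescence from CellTiter-Glo, developed 10 min at room temperature, gave viability of MV4-11 cells never exposed to SYK inhibitor. Cells (500/well) had been incubated with compounds for 72 hr under standard culture conditions.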

SMILES | viability (% of control)
COc1ccc(C2=CC(=O)OC2Cc2ccc(O)cc2)c(O)c1 (stereo not drawn) | 66.8% (inactive)
CC1=CC(=O)C(C(C)C)=CC1=O | 81.2% (inactive)
C/C=C/C1OC2=C(C(=O)OC2(C)O)C(O)C1O (stereo not drawn) | 78.3% (inactive)
c1ccc(-c2[nH]ncc2-c2ccnc3ccccc23)nc1 | 76.1% (inactive)
C=CC/C=C\C/C=C\CCCCCCCc1cccc(O)c1C(=O)O | 70.2% (inactive)
Nc1c(S(=O)(=O)c2ccccc2)c2nc3ccccc3nc2n1-c1ccc(F)cc1 | 75.6% (inactive)
C/C=C/C=C/C=C/C(=O)O[C@@H]1[C@@H](OC)C2=C(C(=O)N(C(CCC(=O)O)C(=O)O)C2)[C@@]2(C)CCCC(C)(C)[C@H]12 (stereo partly drawn) | 74.5% [at 17.3 µM] (inactive)
Cc1ccc(OC[C@H](O)[C@H](C)NC(C)C)c2c1CCC2 | 63.1% (inactive)
